Compounds with a hit are over-represented: about 8.1% of the library has one in this group of screens.
KB-3-1 tox = KB-3-1 parental cell cytotoxicity; AID 1347075; Potency, µM (highest dose often 46.1 µM), actives largely listed as cytotoxic; 1.4% of 400,000 active; KB-3-1 viability, CellTiter-Glo ATP luminescence, 72 h; note: % is set by controls: 0 for no effect and ±100 for the full control effect; nearly all actives have a fitted effect of over 60% in size
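Multi-concentration cytotoxicity screen in KB-3-1 cells grown in DMEM lacking phenol red with 10% FBS. After 72 h at 37 °C with compound, ATP-dependent luminescence was recorded.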
SW480 rereplic = induces DNA re-replication in SW480 colon adenocarcinoma cells; 1.8% of 340,000 active; AID 624297; Potency, µM (top dose mostly 46.1 µM), inactives show top-dose re-replication activation, usual class: activators; SW480 DNA re-replication, Hoechst DNA content imaging, 48 h; note: % of control where 0% means no effect; nearly all actives have a fitted effect of over 55% in size
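Image-based DNA-content assay: after two days of treatment, nuclei were labelled with the DNA dye Hoechst and imaged, and hits were compounds raising the count of nuclei showing high fluorescence intensity.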
KB-V1 cytotox = KB-V1 MDR subline cytotoxicity; KB-V1 MDR cells viability, CellTiter-Glo, 72 h; Potency, µM (top dose mostly 46.1 µM), actives largely listed as cytotoxic; 3.4% of 400,000 active; note: % is set by controls: 0 for no effect and ±100 for the full control effect; nearly all actives have a fitted effect of over 60% in size
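Compound-treated KB-V1 multidrug-resistant cells, 72 h, 37 degrees C; viability by CellTiter-Glo. Fitted qHTS curves give the values.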
ELG1 DNA repair = ELG1-dependent DNA repair inhibition | HEK293T ELG1-luciferase reporter, luminescence, 16 h; DNA damage induced by 5-fluorouridine | Potency, µM (top dose mostly 46.1 µM), inactives show at the top dose activity change, negative = inhibition, hits mostly inhibitors | 2.3% of 330,000 active; note: % is set by controls: 0 for no effect and ±100 for the full control effect; nearly all actives have a fitted effect of over 55% in size
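Cells (2,000 per well) received 5-fluorouridine plus test compound or DMSO and were incubated 16 hr at 37 °C, 5% CO2. Luciferase activity was read by luminescence 30 min after ONE-Glo addition; signal suppression marked inhibition of damage-induced ELG1 function.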
MCF10A rereplic = DNA re-replication induction in MCF 10a cells | MCF 10A DNA re-replication, Hoechst nuclear intensity, 48 h | Potency, µM (titrated, usually from 46.1 µM), inactives show at the top dose activity, positive = re-replication, most hits filed as activators | 2.9% of 350,000 active | AID 624296; note: % of control where 0% means no effect; nearly all actives have a fitted effect of over 50% in size
* = called active by the depositor; i = inactive; ? = inconclusive; nt = not tested or not shown. Calls come from the whole dose curve; as a rule, active = well fitted curve in the direction sought with a large enough effect; inconclusive = small, poorly fitted or top-dose-only effect, or another doubt; inactive = no such curve, though single readings can be large; an effect the other way counts as inactive or inconclusive. Potency is the fitted concentration of half-maximal effect.

SMILES | KB-3-1 tox | SW480 rereplic | KB-V1 cytotox | ELG1 DNA repair | MCF10A rereplic
Cc1ccc2cc(C#N)c(N3CCN(C(=O)c4ccccc4)CC3)nc2c1 | i | ? | i | ? | 0.58µM*
Cn1c(=O)c2c(nc(SCc3nc(N)nc(N4CCCCC4)n3)n2C)n(C)c1=O | ? | 27% | 15µM* | ? | -45%
COc1ccc(OC)c(CN(CCN2CCOCC2)C(=O)Nc2ccccc2)c1 | i | -4% | ? | ? | ?
CCc1nc2ccc(C(=O)Nc3cc(-c4ccccc4)ccc3OC)cn2c1N(C)Cc1nccs1 | ? | nt | i | nt | nt
O=c1c2ccccc2ncn1Cc1ccc(Cl)c(Cl)c1 | i | 23% | i | 12% | 1.2µM*
CC(C)NC(=O)C(c1ccc(F)cc1)N(C(=O)CCC(=O)Nc1ccccn1)C1CCCC1 (stereo not given) | i | -3% | ? | 7% | -1%
Cc1ccc(-c2nc3ncccc3o2)cc1NC(=O)COc1ccc(C(C)C)cc1 | i | nt | ? | nt | nt
COCCNC(=O)c1cn(C)c2ccc(S(=O)(=O)N(C)C3CCCCC3)cc2c1=O | ? | -12% | i | ? | 11%
COc1ccc2cc(CN(Cc3ccco3)C(=S)NCC3CCCO3)c(=O)[nH]c2c1 (stereo not given) | ? | -36% | ? | 23µM* | ?
CC(C)CN(C(=O)CN(C)C(=O)Cc1c(F)cccc1Cl)c1c(N)n(CC(C)C)c(=O)[nH]c1=O | i | nt | i | nt | nt
COc1cc(/C=C2/C(=N)N3C(=NC2=O)SN=C3S(C)(=O)=O)ccc1OS(=O)(=O)c1ccc(C)cc1 | i | ? | i | 25% | ?
COc1ccc2nc(N3CCC(C)CC3)c(C#N)cc2c1 | i | 21µM* | i | ? | 5.8µM*
Cc1cc(/C=C2\SC(=S)N(Cc3ccco3)C2=O)c(C)n1-c1ccccc1 | i | -2% | i | ? | 5.8µM*
COc1cccc2[nH]c3c(N4CCCC(C)C4)ncnc3c12 (stereo not given) | i | -6% | 6.5µM* | 10% | 4%
Cc1ccc(C2(C)NC(=O)N(CC(=O)c3ccc(Cl)s3)C2=O)cc1 (stereo not given) | i | -3% | 21µM* | 1% | 0%
CC1=CC2=NC(=O)/C(=C\c3cc(C)n(-c4ccc(F)cc4)c3C)C(=N)N2O1 | i | ? | i | 8% | ?
COC(=O)c1cc2occc2n1CC(=O)Nc1ccc(OC)c(OC)c1OC | i | -3% | i | 7% | 4%
CC(C)c1ccc(C(O)P(=O)(OC2CCCCC2)OC2CCCCC2)cc1 (stereo not given) | ? | ? | ? | 0% | 21µM*
CCN1C(=O)N(CC)C(O)(c2ccccc2)C1(O)c1ccccc1 (stereo not given) | i | -4% | ? | 0% | 2%
Cc1cc(Cl)ccc1NC(=O)/N=C1/NC(=O)CS1 | i | nt | i | nt | nt
Cc1ccc(S(=O)(=O)N2CCN(C(=O)C3CCN(C(=O)c4ccc(F)cc4)CC3)CC2)c(C)c1 | ? | -24% | ? | ? | 15%
Cc1ccc(S(=O)Cc2ccc(C(=O)N3CCN(C(=O)c4ccco4)CC3)o2)cc1 (stereo not given) | i | 27% | i | 4% | 0%
O=C(NNc1ccccn1)C(=O)NNS(=O)(=O)c1ccc(Cl)cc1 | ? | ? | 18µM* | -2% | ?
COc1ccc(C(CC(=O)N2CCCCC2)NC(=O)C(F)(F)F)cc1 (stereo not given) | i | -3% | i | 3% | -1%
O=C1[C@H](Cc2ccccc2)NC/C=C\C[C@@H](c2ccco2)N1Cc1ccccc1 | i | nt | i | nt | nt
SMILES | KB-3-1 tox | SW480 rereplic | KB-V1 cytotox | ELG1 DNA repair | MCF10A rereplic
CCOc1ccccc1NC(=O)c1ccc2[nH]c(C)c(C)c2c1 | i | 23µM* | i | 18% | ?
CC1CN(C(=O)C2CCCC2)C(C)CN1C(=O)C1CCCC1 (stereo not given) | i | -2% | 10µM* | 14% | 1%
CCS(=O)(=O)Nc1ccc(-c2nc3cccnc3s2)cc1 | i | -7% | i | ? | 27%
Cc1noc(C)c1COC(=O)c1ccc(F)c(S(=O)(=O)N2CCCCC2)c1 | i | -58% | ? | ? | 12%
COCCN(Cc1cc2cc(C)cc(C)c2nc1Cl)C(=O)Nc1ccccc1 | ? | ? | 5.8µM* | -19% | 6%
O=c1[nH]n(-c2cccc3cccnc23)c(=O)c2ccccc12 | i | -3% | i | 1% | 0%
CC1(C(=O)NCc2ccccc2)CN(S(C)(=O)=O)CC(=O)N1Cc1cccs1 (stereo not given) | i | nt | i | nt | nt
COc1cc(/C=N/NC(=O)c2ccoc2C)cc(OC)c1OC | i | -4% | i | nt | -21%
Cc1cc(C)c2cc(C(O)c3nnnn3Cc3ccccc3)c(=O)[nH]c2c1 (stereo not given) | i | 4.6µM* | i | 14% | 2.6µM*
CCOC(=O)c1cccc(NC(=O)/C=C/c2ccc3c(c2)OCO3)c1 | 10µM* | 3% | ? | ? | 9.2µM*
Cc1ccc(C(=O)Nc2ncc(Cc3ccc(F)cc3)s2)o1 | 5.8µM* | -2% | 9.2µM* | ? | ?
COc1ccccc1N(CC(=O)Nc1cc(S(=O)(=O)N(C)C)ccc1C)S(=O)(=O)c1cccs1 | i | -2% | i | 23µM* | 3%
O=C1CC(c2cccc([N+](=O)[O-])c2)c2ccc3ccccc3c2N1 (stereo not given) | i | -2% | 13µM* | -1% | 7%
O=C(c1cc(-c2ccco2)on1)N1CCN(C(c2ccccc2)c2ccccc2)CC1 | i | 4µM* | i | -5% | ?
COc1ccc(-c2noc(-c3ccc(Cl)cc3[N+](=O)[O-])n2)cc1OC | i | 0% | 18µM* | ? | -3%
O=C(Nc1nc(-c2ccccn2)cs1)C1CC1 | ? | ? | i | ? | 7%
O=C(NNC(=S)NC(=O)c1ccccc1[N+](=O)[O-])c1ccccc1Cl | i | 1% | i | -9% | 20%
CN(C)c1ccc(C=NC2CCc3ccccc32)cc1 (stereo not given) | i | nt | i | nt | nt
O=C1C=C(C2OC(CO)C(O)C2O)C(=O)N1 (stereo not given) | i | ? | i | nt | ?
CC1CCCN(c2nc(-c3cccnc3)nc3scc(-c4ccccc4)c23)C1 (stereo not given) | i | 1% | ? | ? | 23µM*
C/C(=N\NC(=O)c1cccc(F)c1)c1ccc(Br)s1 | i | 9.2µM* | ? | -20% | ?
CC(C)(C)OC(=O)N1CCC(c2c(C(=O)N3CCN(c4ncccn4)CC3)cnn2-c2ccc(F)cc2)CC1 | i | nt | i | nt | nt

Screening results: PubChem BioAssay, National Center for Advancing Translational Sciences (NCATS)
